# Sampled rows, rich in hits. Any-hit rate of the full collection: about 0.43%.
# aGlu spleen mod – lysosomal alpha-glucosidase (human) modulation; P10253; human spleen homogenate, 4-MU-alpha-glucoside fluorescence; Potency, µM (titrated, usually from 79.9 µM), without a hit: top-dose activity change, negative = inhibition, most hits filed as inhibitors; 240,000 tested, 0.006% active; AID 2112;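 also: potency is read from the fitted curve at half-maximal effect; 0% = enzyme with vehicle and -100% = no enzyme basal signal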
#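 Human spleen homogenate (1 ug) incubated with compounds and 1 mM 4-methylumbelliferyl-alpha-D-glucopyranoside in pH 5.0 citrate/phosphate buffer, 37 C, 40 min. Stopped at pH 10; 4-MU fluorescence (Ex 365/Em 440 nm); AC50 by Hill fit.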
# GAA glycogen mod – inhibitors or activators of human alpha-glucosidase glycogen cleavage; P10253; recombinant GAA, glycogen substrate, Amplex Red glucose oxidase fluorescence; Potency, µM (series often up to 76.4 µM), for the others: top-dose activity change, negative = inhibition, usual class: inhibitors; 300,000 tested, 0.38% active; AID 2100;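 also: potency is read from the fitted curve at half-maximal effect; 0% = full enzyme reaction and -100% = no-enzyme basal signal; the screen sought inhibitors and activators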
#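 Natural-substrate format: glycogen cleavage by 4 nM human enzyme, glucose read by Amplex Red coupling (Ex 573, Em 610 nm). Normalized to enzyme and no-enzyme controls.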
# GLA inh pH 4.5 – alpha-galactosidase A (human) inhibition, pH 4.5; P06280; purified enzyme, 4-MU-alpha-Gal fluorescence, pH 4.5; activity change, negative = inhibition, % at 105 µM; 230,000 tested, under 10 active;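 also: 0% = full activity with enzyme and -100% = basal without enzyme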
# Target sequence (P06280 whole entry, looked up): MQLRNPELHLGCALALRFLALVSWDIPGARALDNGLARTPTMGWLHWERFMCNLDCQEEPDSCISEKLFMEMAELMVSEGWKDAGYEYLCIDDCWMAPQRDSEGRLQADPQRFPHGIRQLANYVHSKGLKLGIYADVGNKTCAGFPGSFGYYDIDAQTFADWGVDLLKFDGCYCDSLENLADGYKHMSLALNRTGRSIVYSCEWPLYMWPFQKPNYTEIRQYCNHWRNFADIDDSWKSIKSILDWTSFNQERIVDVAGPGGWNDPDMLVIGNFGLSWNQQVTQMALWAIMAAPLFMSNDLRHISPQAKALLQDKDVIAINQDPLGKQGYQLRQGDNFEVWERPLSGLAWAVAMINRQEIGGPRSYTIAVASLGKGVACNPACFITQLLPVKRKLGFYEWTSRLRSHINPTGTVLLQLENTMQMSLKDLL
# N370S GC mod – N370S glucocerebrosidase modulation, Gaucher chaperone candidate | P04062 | N370S GC spleen homogenate, 4MU-glucoside fluorescence | Potency, µM (titrated, usually from 59.4 µM), for inactives: at the highest dose activity change, negative = inhibition, most hits filed as inhibitors | 330,000 tested, 0.092% active | AID 2101;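 also: potency is read from the fitted curve at half-maximal effect; 0% = full enzyme activity and -100% = no enzyme basal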
# aGal spleen mod – inhibits or activates alpha-galactosidase in human spleen homogenate. P06280. human spleen homogenate, 4MU-alpha-Gal fluorescence, 40 min. Potency, µM (top dose mostly 80 µM), inactives show at the top dose activity change, negative = inhibition, usual class: inhibitors. 240,000 tested, 0.008% active;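 also: potency is read from the fitted curve at half-maximal effect; 0% = enzyme with vehicle and -100% = no enzyme basal signal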
#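 Spleen homogenate 1 ug + cpd (titration) + 4-MU-alpha-D-galactopyranoside 1 mM; 37C 40 min; 50 mM citrate/phosphate pH 5.0, 0.01% Tween-20; stop pH 10; fluorescence 365/440; AC50 via Hill.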
# GAA inh – inhibitors of human lysosomal alpha-glucosidase | Potency, µM (doses to about 76.9 µM), without a hit: at the top dose activity change, negative = inhibition, most hits filed as inhibitors | P10253 | purified human GAA, 4-MU-alpha-glucoside fluorescence | 200,000 tested, 0.005% active | AID 1466;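 also: potency is read from the fitted curve at half-maximal effect; plate controls were uninhibited enzyme wells for no effect and no-enzyme background for full effect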
#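 Enzyme (4 nM final) mixed with compound (up to 77 uM), then 4-MU-alpha-D-pyranoside (400 uM final) added; 20 min at room temperature, pH 5.0. Reaction stopped at pH 10, fluorescence read, AC50 derived by Hill fit.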
# Numbers without * were called inactive; ? = inconclusive; . = no result shown; ! = not confirmed by another sample; [ ] = remark or other dose. Calls follow the shape of the dose curve; as a rule, active = well fitted curve in the direction sought with a large enough effect; inconclusive = small, poorly fitted or top-dose-only effect, or another doubt; inactive = no such curve, though single readings can be large; an effect the other way counts as inactive or inconclusive.
SMILES,aGlu spleen mod,GAA glycogen mod,GLA inh pH 4.5,N370S GC mod,aGal spleen mod,GAA inh
Oc1ccc(-c2nc3ncccn3c2Nc2ccc3c(c2)OCO3)cc1,-5.9%,24.9µM*,-5.6,3.1%,-8.1%,4.9%
COc1cc(OC)cc(C2=Nn3c(nnc3-c3ccccc3OC)SC2)c1,-7.0%,.,.,0.0%,7.1%,.
CCOC(=O)N1CCN(c2ccccc2O)CC1,-5.4%,11.2µM*,1.5,-1.4%,1.0%,-4.5%
CCOC(=O)Cc1csc(NC(=O)NC2(C(F)(F)F)Oc3ccccc3O2)n1,-5.1%,17.6µM*,-4.4,-8.3%,0.9%,-8.8%
COCCNc1c(-c2ccc(O)cc2)nc2ccc(Cl)cn12,-13.3%,10µM*,-1.4,?,2.1%,1.0%
Cc1ccc(Nc2nc(-c3c(C)nc4ncccn34)cs2)cc1,-4.9%,?,-6.2,-11.7%,-3.2%,4.3%
O=C(c1ccc2ncsc2c1)N1CCN(c2ccc(O)cc2)CC1,1.5%,9.92µM*,1.2,-2.1%,2.5%,-2.7%
COc1ccc(S(=O)(=O)Nc2cc3c(cc2NCc2ccccc2)n(C)c(=O)n3C)cc1,.,10µM*,.,.,.,.
CC(=O)N[C@@H](C)c1nc2ccccc2n1CCCN1CCN(c2nc(-c3ccc(C)cc3)cs2)CC1,.,-14.1%[76.3 µM],.,-6.4%,.,.
CCOc1ccc(N(CC(=O)NCc2ccccc2Cl)S(=O)(=O)c2c(C)[nH]c(=O)[nH]c2=O)cc1,.,-8.2%[76.3 µM],.,3.98µM*,.,.
CCN1C(=O)[C@H]2[C@@H]3[C@H](O)[C@H](O)CC(=O)[C@H]3CC[C@H]2C1=O,3.5%[17.4 µM],.,.,9.3%[12.8 µM],0.1%[17.5 µM],.
Cc1ccc2c(c1)N(CC(=O)NCCc1ccccc1)C(=O)c1cccnc1O2,.,-3.5%[76.3 µM],.,2.2%,.,.
CCOC(=O)N1CCN(/[N+]([O-])=N/Oc2ccc([N+](=O)[O-])cc2[N+](=O)[O-])CC1C (stereo not given),-5.0%,.,.,-10.8%,-12.4%,.
CC(=O)c1ccc(N2CCN(S(=O)(=O)c3ccc4c(c3)NC(=O)CO4)CC2)cc1,.,-1.3%[76.3 µM],.,8.3%,.,.
Cc1ccc(N=Nc2c(N)n[nH]c2N)cc1,.,?,.,0.6%,.,.
Cc1ccc(CNC(=O)C2CCN(S(=O)(=O)c3ccc4c(c3)oc(=O)n4C)CC2)cc1,.,-5.1%[76.3 µM],.,.,.,.
COC(=O)C1=C(C)N(Cc2ccc(C)cc2)C(=O)/C1=C\c1cc(OC)c(OC)c(OC)c1,-4.2%,-5.0%,-1.6,-17.8%,-3.9%,-1.6%
Cc1ccc2c(C(=O)CNc3nncs3)c(C)[nH]c2c1,1.8%,28µM*,5.0,-12.3%,-3.9%,1.7%
Cc1[nH]n(-c2cccc3ccccc23)c(=O)c1/C=N/c1sc2c(c1C#N)CCC2,3.5%,20µM*,-6.6,-2.8%,9.0%,-15.0%
Cc1cccc(C)c1Nc1c(-c2ccc(N3CCOCC3)cc2)nc2ncccn12,-20.7%,20µM*!,7.2,9.4%,12.0%,6.3%
N#Cc1c(/N=C/c2ccco2)sc2c1CCC2,4.2%,22.2µM*,-3.2,4.8%,-15.5%,-9.9%
Cc1ccc2nc(NCCN)c3ncc(C)n3c2c1,-2.1%,.,.,-4.5%,3.2%,.
COc1cc2oc(-c3ccc(O)cc3)cc(=O)c2c(O)c1OC,2.0%,-15.8%,1.8,10µM*,4.9%,.
Cc1nnc(N/N=C/c2c(O)n(-c3cccc(C(F)(F)F)c3)c(=O)c3ccccc23)[nH]c1=O,-2.6%,25.1µM*,-4.0,-11.2%,-6.9%,-2.5%
Cc1ccc(Nc2c(-c3ccc(N(C)C)cc3)nc3ncccn23)cc1,7.8%,-23.3%,-0.2,-0.8%,2.3%,-3.6%[15.4 µM]
SMILES,aGlu spleen mod,GAA glycogen mod,GLA inh pH 4.5,N370S GC mod,aGal spleen mod,GAA inh
Cc1cccc(N2CCN(c3ccc4cc(S(=O)(=O)N5CCCCC5)ccc4n3)CC2)c1C,.,.,.,-8.0%,.,.
CCOc1ccc(N(CC(=O)Nc2c(C)cccc2C)S(=O)(=O)c2c(C)[nH]c(=O)[nH]c2=O)cc1,-0.2%,-2.2%,-10.9,4.47µM*,-1.5%,.
CCOc1cccc(/C=N/NC(=S)Nc2ccccc2[N+](=O)[O-])c1O,-0.1%,2.5%,-7.8,2.1%,-5.8%,2.8%
COc1ccc(Nc2cc(C)c3c(O)cccc3n2)cc1,4.3%,22.4µM*,0.1,-17.9%,8.4%,.
O=C(O)C1OC(Oc2c(-c3ccc(O)c(O)c3)oc3cc(O)cc(O)c3c2=O)C(O)C(O)C1O (stereo not given),-16.7%,3.98µM*,-12.4,-21.5%,-11.7%,1.4%[15.4 µM]
COc1cc(/C=N/Nc2ccccc2C(F)(F)F)ccc1O,?,35.5µM*,0.0,-5.7%,-13.6%,-4.5%
CN1C2CC(OC(=O)C(CO)c3ccccc3)C[C@@H]1[C@H]1OC21 (stereo not given in full),4.9%,.,-4.2,-1.8%,8.3%,.
Cc1ccc(NC(=S)NNc2ccc([N+](=O)[O-])cc2S(=O)(=O)Nc2ccccc2C(=O)O)cc1C,0.5%,22.4µM*,-1.9,9.6%,-2.3%,0.1%
CC(=O)N1CCN(c2ccc(NCc3cccs3)cc2)CC1,0.0%,39.8µM*,3.9,?,6.2%,-9.3%
Cc1cccc(NC(=O)CSc2nc(-c3cccs3)cc(C(F)(F)F)c2C#N)c1,.,-11.1%[76.3 µM],.,.,.,.
CCOc1cc(CNCCO)cc(Br)c1OCc1ccc(Cl)cc1Cl,-8.6%,-3.8%,-3.3,10µM*,-4.1%,-15.0%
COc1cc(C(=O)OCCC(C)C)cc(OC)c1O,0.8%,11.2µM*,-16.1,3.5%,-1.4%,-10.0%
C=CCc1cccc(C=Nc2cc(Br)ccc2O)c1O,-6.3%,?,7.9,-19.3%,-2.5%,-5.3%
Oc1ccc(C(c2nnnn2C2CCCCC2)N2CCOCC2)cc1 (stereo not given),-6.2%,-4.8%,5.8,-18.8%,-2.8%,8.0%
Cc1sc2nc(N)sc2c1C,-0.4%,17.6µM*,-16.4,0.8%,-7.7%,-5.4%
Cc1c(NC(=O)Nc2ccc(Cl)cc2Cl)c(=O)n(-c2ccccc2)n1C,0.5%,-9.3%,-0.3,12.2%,4.4%,6.0%
Cc1ccc(NCc2n[nH]c(=S)n2-c2cccc(Cl)c2)cc1,-3.2%,?,16.3,21.8%,-7.1%,1.2%
COc1ccc2c(c1)CCC(C)N2C(=O)C(=O)c1c[nH]c2ccccc12 (stereo not given),1.0%,1.5%,-9.7,-1.5%,6.9%,.
CCOC(=O)NC1(NC2CCCCC2)Oc2ccccc2O1,2.5%,8.91µM*,4.6,4.8%,2.7%,3.0%
O=C1Cc2cc(S(=O)(=O)N3CCCCC3)ccc2N1,.,?,.,-1.8%,.,.
CCOC(=O)CSc1nnc(-c2cc(OC)c(OC)c(OC)c2)o1,8.1%,-8.5%,0.7,0.0%,-2.0%,10.3%
O=C1Cc2cc(S(=O)(=O)N3CCN(c4ccc(O)cc4)CC3)ccc2N1,.,6.71µM*,.,.,.,.

# Bioassay records as filed in PubChem BioAssay.
